Most compounds without a hit are left out; they make up all but 21% or so of the library.
Pf growth 96h = Primary qHTS for delayed death inhibitors of the malarial parasite plastid, 96 hour incubation; P. falciparum luciferase reporter growth, 96 h; Potency, µM (titrated, usually from 28.7 µM), inactives show top-dose activity change, negative = inhibition, most hits filed as inhibitors; hit rate 6.9% among 320,000; further: potency means the concentration at half of the fitted maximal effect; on the % scale 0 is the no-effect control and ±100 the full control effect
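Cell-based qHTS: luciferase-tagged P. falciparum in erythrocytes (2% hematocrit, 0.05% parasitemia final) incubated with compounds for 96 hours, 37 C, 5% CO2; luciferase detection reagent then added and luminescence measured.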
CHX counter = Cycloheximide Counterscreen for Small Molecule Inhibitors of Shiga Toxin | cell reporter, cycloheximide protein synthesis inhibition counterscreen | max response, % | hit rate 12% among 300,000 | AID 2314, 2010; in the data active means max response mostly above about 13%, no sharp cut-off; inactive means mostly below about 14%; further: read at 38.3 µM for the half of the compounds with a filed dose; 0% is about no effect
HCV inhibitor = qHTS Assay for Inhibitors of Hepatitis C Virus (HCV); Potency, µM (doses to about 41.8 µM), without a hit: at the top dose activity change, negative = inhibition, most hits filed as inhibitors; Huh7.5.1 HCVcc-Cre infection, luciferase reporter, 44 h; hit rate 3.4% among 340,000; further: potency means the concentration at half of the fitted maximal effect; on the % scale 0 is the no-effect control and ±100 the full control effect
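1,000 cells/well; 4 h culture; + compound; + HCVcc-Cre (~0.5 moi); 44 h; luciferase substrate, RT 15 min; read 15 sec.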
HCMV antiviral = qHTS Assay for inhibitors of the human cytomegalovirus (HCMV); AID 1259415, 2018; hit rate 4.5% among 410,000; activity change, negative = inhibition, % at 57.5 µM; HFF cells, HCMV-luciferase reporter, 72 h; hits give low values; in the data active means activity change below about -60%; inconclusive means no clear call, values can overlap the other calls; inactive means above about -39%; further: on the % scale 0 is the no-effect control and ±100 the full control effect
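Cell-based, HFFs, 1000 cells/well, 16 h 37C; cpds in DMSO + HCMV-luc, MOI 1 PFU/cell; 72 h 37C; OneGlo luminescence after 5 min RT; norm. to buffer vs Salinomycin 10uM.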
Pf growth 48h = Primary qHTS for delayed death inhibitors of the malarial parasite plastid, 48 hour incubation; Potency, µM (doses to about 28.7 µM), for the others: at the highest dose activity change, negative = inhibition, usual class: inhibitors; hit rate 5.9% among 310,000; AID 504832, 2011; P. falciparum luciferase growth in erythrocytes, 48 h; further: potency means the concentration at half of the fitted maximal effect; on the % scale 0 is the no-effect control and ±100 the full control effect
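Compounds are pin-transferred into medium, infected erythrocytes (2% hematocrit, 0.1% parasitemia final) are added, and plates sit one parasite generation at 37 C in 5% CO2. Detection reagent is then added and luminescence measured.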
Shiga inhibitor = A qHTS for Small Molecule Inhibitors of Shiga Toxin | hit rate 9.2% among 290,000 | inhibition, % at 38.7 µM | AID 2315, 2010 | Vero cells, Shiga toxin protein synthesis inhibition reporter; in the data active means inhibition mostly above about 28%, no sharp cut-off; inactive means mostly below about 43%; further: 0% is about no effect
* = called active by the depositor. Unless noted, the call rests on the fitted dose curve; in most records, active means well fitted inhibition curve with a large enough effect; inconclusive means small, poorly fitted or top-dose-only effect, or another doubt; inactive means no such curve, though single readings can be large or run the other way.

Results for Cc1ccc(S(=O)(=O)N2CCOCC2)cc1C(=O)N1c2ccccc2Sc2ccccc21 ?
CHX counter: 0; HCV inhibitor: 10µM*; HCMV antiviral: -39; Pf growth 48h: inconclusive; Shiga inhibitor: -7

What do the screens show for `Nc1nonc1-n1nnc(C(=O)N/N=C/c2cccs2)c1-c1ccc2c(c1)OCO2`?
Pf growth 96h: 0.29µM*; CHX counter: 5; HCV inhibitor: -3%; HCMV antiviral: inconclusive; Pf growth 48h: 0.93µM*; Shiga inhibitor: 15

What do the screens show for `CCn1c(=O)cc(SCC(=O)Nc2cc(Cl)ccc2OC)c2ccccc21`?
HCMV antiviral: 13

How did Cc1cccc(NC(=O)COc2ccc(/C=C\c3[nH]c(=O)[nH]c(=O)c3[N+](=O)[O-])cc2)c1 do in these assays?
Pf growth 96h: 69%; CHX counter: 8; HCV inhibitor: -2%; HCMV antiviral: -27; Pf growth 48h: -2%; Shiga inhibitor: -7

What do the screens show for `O=C(c1cnc2nc3ccccc3n2c1)c1cc(F)ccc1O`?
Pf growth 96h: inconclusive; CHX counter: 14*; HCV inhibitor: 7%; HCMV antiviral: 54; Pf growth 48h: 23%; Shiga inhibitor: 11

What do the screens show for `CCN(CC)c1ccc2cc(-c3nnc(-c4ccncc4)o3)c(=O)oc2c1`?
Pf growth 96h: 18%; CHX counter: 28; HCV inhibitor: -9%; HCMV antiviral: 5; Pf growth 48h: 36%; Shiga inhibitor: active

Results for COc1cc(NC(=O)Cn2c(=O)n(Cc3ccccc3OC)c(=O)c3cccnc32)cc(OC)c1 ?
HCMV antiviral: -17

Results for COC(=O)/C=c1/sc2nc3ccccc3n2c1=O ?
Pf growth 96h: inconclusive; CHX counter: 6; HCV inhibitor: 8%; HCMV antiviral: 5; Pf growth 48h: inconclusive; Shiga inhibitor: -12

What do the screens show for `CCOC(=O)c1c(C)[nH]c(C)c1S(=O)(=O)N1CCC(C(=O)N2CCN(c3ccc(Cl)cc3)CC2)CC1`?
HCMV antiviral: 16

What do the screens show for `O=C(Nc1ccc(-c2nc3ccccc3s2)cc1)c1cc(-n2cnnc2)ccc1Cl`?
Pf growth 96h: 7.4µM*; CHX counter: 27*; HCV inhibitor: 4µM*; HCMV antiviral: -82*; Pf growth 48h: 9.3µM*; Shiga inhibitor: 19

Results for CCc1ccc(NC(=O)CN(c2ccc(Cl)cc2)S(=O)(=O)c2ccsc2C(=O)OC)cc1 ?
HCMV antiviral: 6

How did COc1ccc(NC(=O)C(CC(=O)O)Cc2ccccc2)cc1 (stereo unspecified) do in these assays?
Pf growth 96h: 7.4µM*; CHX counter: -3; HCV inhibitor: 7%; HCMV antiviral: 54; Pf growth 48h: 4%; Shiga inhibitor: 3

How did COc1ccc(COc2cccc3ccc(C)nc23)cc1F do in these assays?
Pf growth 96h: -8%; CHX counter: -5; HCV inhibitor: inconclusive; HCMV antiviral: -29; Pf growth 48h: -4%; Shiga inhibitor: 22

What do the screens show for `Cc1c(C)c2ccc(OCc3ccc(C(=O)O)o3)c(C)c2oc1=O`?
CHX counter: 32*; HCV inhibitor: 19%; HCMV antiviral: -101*; Pf growth 48h: 134%; Shiga inhibitor: 58*

Results for CCn1c(SCC(=O)Nc2nc3ccccc3s2)nnc1-c1ccc(Br)cc1 ?
Pf growth 96h: -7%; CHX counter: 1; HCV inhibitor: 1%; HCMV antiviral: 42; Shiga inhibitor: 23

What do the screens show for `CC[n+]1c(C)cc(C)n1-c1ccccc1`?
Pf growth 96h: 8.3µM*; CHX counter: -6; HCV inhibitor: 4%; HCMV antiviral: -4; Pf growth 48h: inconclusive; Shiga inhibitor: -9

How did N#Cc1cccnc1Oc1ccccc1 do in these assays?
Pf growth 96h: 42%; CHX counter: 6; HCV inhibitor: 3%; HCMV antiviral: 59; Pf growth 48h: inconclusive; Shiga inhibitor: 9

Results for O=C(CS(=O)(=O)c1ccccc1)Nc1ccc(Br)cn1 ?
Pf growth 96h: 28%; CHX counter: 19*; HCV inhibitor: 16%; HCMV antiviral: -12; Pf growth 48h: 30%; Shiga inhibitor: 26*

How did O=C(NCc1ccccc1)c1cccc2c1C(=O)c1ccc(/C=C/c3ccccc3)cc1S2(=O)=O do in these assays?
HCV inhibitor: -14%; HCMV antiviral: inconclusive

What do the screens show for `Cc1oc2ncn(CC(C)C)c(=O)c2c1C(=O)NCCCN1CCCCC1`?
HCMV antiviral: -9

How did Cc1cc(C(=O)NCc2ccccc2Br)no1 do in these assays?
CHX counter: 16*; HCV inhibitor: 9%; HCMV antiviral: 38; Pf growth 48h: 5%; Shiga inhibitor: 36

What do the screens show for `Cc1c(CNC2CCCCCC2)c(C(=O)O)c(C)n1Cc1ccc(F)cc1Cl`?
HCMV antiviral: -2

Results for COc1ccc(NC(=O)c2c(C)oc3ccc(O)c(CN4CCN(C)CC4)c23)cc1Cl ?
HCMV antiviral: -16

What do the screens show for `Cc1ccc(-c2noc(CCCC(=O)NCC3CCCO3)n2)cc1` (stereo unspecified)?
Pf growth 96h: -4%; CHX counter: 8; HCV inhibitor: inconclusive; HCMV antiviral: inconclusive; Pf growth 48h: 43%; Shiga inhibitor: 24

Results for CCNC(=S)NNc1nc(N2CCCCC2)nc(N2CCOCC2)n1 ?
Pf growth 96h: inconclusive; CHX counter: 10; HCV inhibitor: 0%; HCMV antiviral: 33; Pf growth 48h: -15%; Shiga inhibitor: -3

How did Cc1nc(Nc2nc(CSc3nc4ccccc4[nH]3)cc(=O)[nH]2)nc2ccccc12 do in these assays?
Pf growth 96h: 9.3µM*; CHX counter: -5; HCV inhibitor: inconclusive; HCMV antiviral: -103*; Pf growth 48h: inconclusive; Shiga inhibitor: -16

How did COc1cccc(C2c3[nH]c4ccccc4c3C[C@H]3C(=O)N(CCCO)CC(=O)N23)c1OC (stereo partly specified) do in these assays?
Pf growth 96h: inconclusive; CHX counter: 0; HCV inhibitor: 4%; HCMV antiviral: 86; Pf growth 48h: inconclusive; Shiga inhibitor: 13

How did CCOc1ccc(OCC)c(NC(=O)CCNS(=O)(=O)c2cc(Br)cnc2N)c1 do in these assays?
Pf growth 96h: inconclusive; CHX counter: -2; HCV inhibitor: -3%; HCMV antiviral: -4; Pf growth 48h: -1%; Shiga inhibitor: 23

Results for CCCN(CC1CCCO1)C(=O)CCc1nnc(CCc2ccc(OC)cc2)o1 (stereo unspecified) ?
Pf growth 96h: 6%; CHX counter: 27*; HCV inhibitor: -4%; HCMV antiviral: 2; Pf growth 48h: -2%; Shiga inhibitor: 16
